Pf growth 96h – Primary qHTS for delayed death inhibitors of the malarial parasite plastid, 96 hour incubation | P. falciparum luciferase reporter growth, 96 h | 320,000 compounds, 6.9% hits | AID 504834, 2011 | Potency, µM (doses to about 28.7 µM), without a hit: at the top dose activity change, negative = inhibition, usual class: inhibitors; further: potency means the concentration at half of the fitted maximal effect; on the % scale 0 is the no-effect control and ±100 the full control effect
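96 h incubation, 37 C, 5% CO2, of luciferase-reporter P. falciparum-infected RBCs (2% hematocrit, 0.05% parasitemia final) with test compounds; endpoint luminescence.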
HCV inhibitor – qHTS Assay for Inhibitors of Hepatitis C Virus (HCV). Huh7.5.1 HCVcc-Cre infection, luciferase reporter, 44 h. Potency, µM (top dose mostly 41.8 µM), for the others: at the top dose activity change, negative = inhibition, actives largely listed as inhibitors. 340,000 compounds, 3.4% hits. AID 651820, 2012; further: potency means the concentration at half of the fitted maximal effect; on the % scale 0 is the no-effect control and ±100 the full control effect
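Antiviral activity was scored by luciferase reporter output from cells infected with HCVcc-Cre (~0.5 moi) in presence of compound, 44 h infection period, cells seeded 1,000/well 4 h prior.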
HCMV antiviral – qHTS Assay for inhibitors of the human cytomegalovirus (HCMV). 410,000 compounds, 4.5% hits. activity change, negative = inhibition, % at 57.5 µM. HFF cells, HCMV-luciferase reporter, 72 h; hits give low values; in the data active means activity change below about -60%; inconclusive means no clear call, values can overlap the other calls; inactive means above about -39%; further: on the % scale 0 is the no-effect control and ±100 the full control effect
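Human foreskin fibroblasts infected with luciferase-reporter HCMV at MOI 1 PFU/cell, compounds at two doses. Luciferase measured 72 h post infection; normalized to buffer-only basal and Salinomycin (10uM) controls.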
CHX counter – Cycloheximide Counterscreen for Small Molecule Inhibitors of Shiga Toxin; cell reporter, cycloheximide protein synthesis inhibition counterscreen; 300,000 compounds, 12% hits; AID 2314, 2010; max response, %; in the data active means max response mostly above about 13%, no sharp cut-off; inactive means mostly below about 14%; further: read at 38.3 µM for the half of the compounds with a filed dose; 0% is about no effect
Pf growth 48h – Primary qHTS for delayed death inhibitors of the malarial parasite plastid, 48 hour incubation. P. falciparum luciferase growth in erythrocytes, 48 h. Potency, µM (doses to about 28.7 µM), for the others: at the highest dose activity change, negative = inhibition, usual class: inhibitors. 310,000 compounds, 5.9% hits. AID 504832, 2011; further: potency means the concentration at half of the fitted maximal effect; on the % scale 0 is the no-effect control and ±100 the full control effect
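Luciferase-expressing P. falciparum in infected erythrocytes (2% hematocrit, 0.1% parasitemia final) in RPMI 1640/0.5% Albumax were exposed to compound for 48 hours at 37 C, 5% CO2; growth read as luminescence.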
Shiga toxin inh – A qHTS for Small Molecule Inhibitors of Shiga Toxin; Vero cells, Shiga toxin protein synthesis inhibition reporter; AID 2315, 2010; 290,000 compounds, 9.2% hits; inhibition, % at 38.7 µM; in the data active means inhibition mostly above about 28%, no sharp cut-off; inactive means mostly below about 43%; further: 0% is about no effect
Active calls of the source: *. Most compounds without a hit are left out; they make up all but 21% or so of the library. Unless noted, the call rests on the fitted dose curve; in most records, active means well fitted inhibition curve with a large enough effect; inconclusive means small, poorly fitted or top-dose-only effect, or another doubt; inactive means no such curve, though single readings can be large or run the other way.

How did O=C(c1nnnn1-c1ccc(Br)cc1)C1CC1 do in these assays?
HCMV antiviral: -25.8

Results for O=C(Cc1ccc([N+](=O)[O-])cc1)NNC(=O)c1ccc2c(c1)OCO2 ?
Pf growth 96h: inconclusive; HCV inhibitor: 2.5%; HCMV antiviral: -2.2; CHX counter: 10.3; Pf growth 48h: 8.4%; Shiga toxin inh: 3.0

What do the screens show for `CC(=O)Nc1ccc(NC(=O)c2cc3sccc3n2Cc2ccc(Cl)cc2)cc1`?
HCMV antiviral: 18.8

Results for CN(C)S(=O)(=O)c1ccc2c(c1)/C(=C/c1cc3c([nH]1)CCCC3)C(=O)N2 ?
Pf growth 96h: 1.31µM*; HCV inhibitor: inconclusive; HCMV antiviral: 108.4; Pf growth 48h: 2.08µM*

What do the screens show for `CC(=O)Nc1ccc(S(=O)(=O)NCCN2CCNC2=O)cc1Cl`?
Pf growth 96h: 7.38µM*; HCV inhibitor: 14.1%; HCMV antiviral: 4.7; CHX counter: -4.9; Pf growth 48h: inconclusive; Shiga toxin inh: 4.2

Results for CC[C@]1(C(=O)OC)[C@H]2C(=O)N(C)C(=O)[C@H]2[C@H]2CN(C)C(=NC)N21 ?
HCV inhibitor: 5.9%; HCMV antiviral: 5.2

What do the screens show for `CCCCn1c(SCC(=O)Nc2nnc(CC)s2)nc2ccccc2c1=O`?
Pf growth 96h: inconclusive; HCV inhibitor: -1.0%; HCMV antiviral: -12.6; CHX counter: -1.9; Pf growth 48h: 34.2%; Shiga toxin inh: -12.9

How did CCOC(=O)c1c(C)[nH]c(N=Nc2ccc(C)cc2)c1C do in these assays?
HCV inhibitor: inconclusive; HCMV antiviral: 58.9; CHX counter: 31.5*; Pf growth 48h: 55.3%; Shiga toxin inh: 71.0

Results for COc1ccc(CN(Cc2cc3cc(OC)c(OC)cc3[nH]c2=O)C(=O)NC2CCCCC2)cc1 ?
Pf growth 96h: 1.65µM*; HCV inhibitor: -5.9%; HCMV antiviral: 9.2; CHX counter: -5.9; Shiga toxin inh: -4.5

Results for CCOC(=O)CC(NC(=O)Cn1nnc(-c2ccc(C(F)(F)F)cc2)n1)c1ccc(C)cc1 (centres undefined) ?
HCMV antiviral: -10.1

What do the screens show for `Cn1c(=O)n(C)c2cc([N+](=O)[O-])c(N3CCN(S(=O)(=O)c4ccc(C(C)(C)C)cc4)CC3)cc21`?
Pf growth 96h: inconclusive; HCV inhibitor: 14.1µM*; HCMV antiviral: -94.4*; CHX counter: 0.5; Pf growth 48h: 9.28µM*; Shiga toxin inh: -7.6

What do the screens show for `CC12CCCC(=O)C1CCC(=Cc1ccco1)C2=O` (centres undefined)?
HCMV antiviral: 53.2

Results for O=C(CSc1nnc(COc2ccccc2)n1-c1ccccc1)c1cccs1 ?
Pf growth 96h: inconclusive; HCV inhibitor: -15.1%; HCMV antiviral: 16.4; CHX counter: 34.3*; Pf growth 48h: -19.8%; Shiga toxin inh: 67.1

How did CC(C)NS(=O)(=O)c1ccc(NCCCn2ccnc2)c([N+](=O)[O-])c1 do in these assays?
Pf growth 96h: -17.9%; HCV inhibitor: inconclusive; HCMV antiviral: -3.2; CHX counter: 1.7; Pf growth 48h: -7.1%; Shiga toxin inh: 14.3

How did CCOc1ccc(CNCc2cccnc2)cc1 do in these assays?
Pf growth 96h: inconclusive; HCV inhibitor: inconclusive; HCMV antiviral: 23.0; CHX counter: -1.1; Pf growth 48h: 11.1%; Shiga toxin inh: 2.3

How did COC(=O)CCCNC(=O)CC1C(=O)NCCN1Cc1ccoc1 (centres undefined) do in these assays?
Pf growth 96h: 13.1µM*; HCV inhibitor: 27.9%; HCMV antiviral: -5.9; CHX counter: -1.9; Pf growth 48h: 32.4%; Shiga toxin inh: 17.4

What do the screens show for `CCn1c(/C=C/N(C(C)=O)c2ccccc2)[n+](CC)c2ccc(Cl)cc21`?
Pf growth 96h: 38.5%; HCV inhibitor: 4.9%; HCMV antiviral: -16.3; CHX counter: -4.5; Pf growth 48h: 2.08µM*; Shiga toxin inh: -13.2

What do the screens show for `CCCCC(=O)Nc1ccc(C2C(=O)c3ccccc3C2=O)cc1`?
HCV inhibitor: 10µM*; HCMV antiviral: 55.2

Compound activity from PubChem BioAssay.
